Screening data (PubChem BioAssay)
MEKK2 mut-MEK5: signal of MEK5 binding to mutant human MEKK2 PB1 domain; bead flow cytometry, Alexa488-MEK5 binding to MEKK2 mutant; percent response, % at 10 µM; 290,000 compounds, 0.35% hits; AID 1530; in the data active means percent response above about 24%, passing the limit was not always enough
UBC13 polyUb: human UBC13 polyubiquitination inhibition | P61088 | UBC13 polyubiquitin chain formation, TR-FRET | inhibition, % at 20 µM | 330,000 compounds, 0.47% hits | AID 485273; in the data active means inhibition above about 45%, passing the limit was not always enough; inconclusive means no clear call, values can overlap the other calls
PREPL inhibitor: inhibits the human prolyl oligopeptidase-like enzyme; Q4J6C6; recombinant PREPL, fluorescence polarization activity-based probe; inhibition, % at 5.96 µM; 320,000 compounds, 0.68% hits; in the data active means inhibition above about 43%
MEKK2wt PB1 HTS: raises or lowers MEK5 binding to wildtype human MEKK2 PB1 domain; bead flow cytometry, Alexa488-MEK5 binding to MEKK2 WT; actives lie on both sides; 290,000 compounds, 1.1% hits; binding response (% of control), % at 10 µM; in the data active means binding response below about 67% or above about 130%; inconclusive means no clear call, values can overlap the other calls; inactive means in between
ATG4B inhibitor: blocks human ATG4B protease cleavage of LC3 substrate; Q9Y4P1; ATG4B cleavage of LC3-PLA2, NBD-HPC fluorescence, 1 h; inhibition, % at 8.33 µM; 340,000 compounds, 0.51% hits; AID 504462; in the data active means inhibition above about 40%
MEKK3 PB1 HTS: MEKK3-MEK5 PB1 interaction, increase or decrease; Q99759; bead-based flow cytometry, Alexa488-MEK5 binding to MEKK3; actives lie on both sides; 0 = blocked by unlabeled MEK5, 100 = vehicle; binding response (% of control), % at 10 µM; 290,000 compounds, 1.4% hits;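 active means binding response more than 3 SD above or below the average of its plate-row segment, actives on both sides; inconclusive means wells at one plate position flagged as instrument error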;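 further: Alexa488 bead fluorescence after subtracting the streptavidin-only scavenger bead signal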
Target sequence (Q99759 whole entry, looked up): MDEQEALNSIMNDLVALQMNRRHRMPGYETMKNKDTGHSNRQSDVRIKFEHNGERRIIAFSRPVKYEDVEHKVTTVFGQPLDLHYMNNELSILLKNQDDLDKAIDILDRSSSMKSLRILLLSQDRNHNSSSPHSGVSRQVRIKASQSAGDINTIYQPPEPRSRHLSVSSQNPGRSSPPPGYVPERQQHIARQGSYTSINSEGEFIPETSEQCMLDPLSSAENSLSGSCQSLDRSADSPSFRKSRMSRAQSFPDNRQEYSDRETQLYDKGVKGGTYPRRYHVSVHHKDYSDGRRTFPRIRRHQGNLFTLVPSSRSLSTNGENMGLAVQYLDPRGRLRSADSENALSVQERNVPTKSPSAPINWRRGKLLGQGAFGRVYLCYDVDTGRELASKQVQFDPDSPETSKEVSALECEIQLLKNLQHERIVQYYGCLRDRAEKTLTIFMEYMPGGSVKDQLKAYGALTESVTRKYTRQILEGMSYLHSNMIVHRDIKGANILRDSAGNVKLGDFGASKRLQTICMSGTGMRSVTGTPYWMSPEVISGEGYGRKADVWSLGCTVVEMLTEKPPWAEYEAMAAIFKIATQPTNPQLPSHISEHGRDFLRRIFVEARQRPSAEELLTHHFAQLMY
Casp3 UBC13 ctr: inhibits human caspase-3 in UBC13 counter-screen; shares compounds with UBC13 polyUb; Recombinant caspase-3, Caspase-Glo 3/7 luminescence, 60 min; inhibition, % at 20 µM; 1,400 compounds, 4% hits; AID 488856;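 active means mean inhibition across replicates above about 26%, limit read from the data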
UBC13 conf: confirmation of human UBC13 polyubiquitin inhibitors | shares compounds with UBC13 polyUb | UBC13 polyubiquitination, TR-FRET, biochemical | inhibition, % at 10 µM | 1,400 compounds, 68% hits; in the data active means inhibition above about 45%; inconclusive means no clear call, values can overlap the other calls
A number is an active result. Sampled rows, rich in hits. Any-hit rate of the full collection: about 3.1%.

For O=C(Nc1ccccc1)c1nc[nH]c1C(=O)NCc1ccccc1 the results were UBC13 polyUb inactive, PREPL inhibitor inactive and ATG4B inhibitor inactive.
`CCOC(=O)c1ccc(NC(=O)c2nc[nH]c2C(=O)N[C@@H](C)C(=O)OC(C)(C)C)cc1` gave MEKK2 mut-MEK5 inactive, UBC13 polyUb 58, PREPL inhibitor inactive, MEKK2wt PB1 HTS inactive, ATG4B inhibitor inactive, MEKK3 PB1 HTS inactive, Casp3 UBC13 ctr inactive and UBC13 conf inactive.
For C/C(=N\NC(=O)CSCc1ccc([N+](=O)[O-])cc1)c1cccc(Br)c1 the results were MEKK2 mut-MEK5 inactive, UBC13 polyUb 47, PREPL inhibitor inactive, MEKK2wt PB1 HTS inactive, ATG4B inhibitor inactive, MEKK3 PB1 HTS inactive, Casp3 UBC13 ctr inactive and UBC13 conf inactive.
For CC(=O)n1cc([C@H]2C=C(C(=O)Nc3ccccc3)O[C@@H](OCc3ccc(CO)cc3)C2)c2ccccc21 the results were MEKK2 mut-MEK5 inactive, UBC13 polyUb 64, PREPL inhibitor inactive, MEKK2wt PB1 HTS inactive, ATG4B inhibitor inactive, MEKK3 PB1 HTS inactive, Casp3 UBC13 ctr inactive and UBC13 conf 58.
Screening CC(C)c1ccc(NC2CCCN(C(=O)c3ccc4nccnc4c3)C2)cc1 (stereo not given) returned MEKK2 mut-MEK5 inactive, UBC13 polyUb inactive, PREPL inhibitor inactive, MEKK2wt PB1 HTS inactive, ATG4B inhibitor inactive and MEKK3 PB1 HTS inactive.
Screening COc1cccc(N2CCN(C(=O)c3cc(-c4ccccc4)nc4c3cnn4C(C)C)CC2)c1 returned UBC13 polyUb inactive, PREPL inhibitor inactive and ATG4B inhibitor inactive.
CC(=O)NC(c1cc(Cl)c2ccccc2c1O)C(C)C (stereo not given) was read as UBC13 polyUb 81, PREPL inhibitor inactive, ATG4B inhibitor inactive, Casp3 UBC13 ctr inactive and UBC13 conf 56.
Cc1onc(-c2ccccc2)c1C(=O)Nc1sc2c(c1C#N)CCC2 was read as MEKK2 mut-MEK5 inactive, UBC13 polyUb inactive, PREPL inhibitor inactive, MEKK2wt PB1 HTS inactive, ATG4B inhibitor inactive and MEKK3 PB1 HTS inactive.
`C=C1C(=O)c2sccc2C(c2ccc(OC)c(OC)c2)C1COC(C)=O` (stereo not given) gave ATG4B inhibitor inactive.
CN1CCN(C(=O)CCN2C(=O)/C(=C/c3ccccc3Cl)SC2=S)CC1 was read as MEKK2 mut-MEK5 inactive, UBC13 polyUb 69, PREPL inhibitor inactive, MEKK2wt PB1 HTS inactive, ATG4B inhibitor inactive, MEKK3 PB1 HTS inactive, Casp3 UBC13 ctr inactive and UBC13 conf 87.
Screening CC1CCCN(CCCNC(=O)c2cc3c(s2)-c2ccccc2OC3)C1 (stereo not given) returned MEKK2 mut-MEK5 inactive, UBC13 polyUb inactive, PREPL inhibitor inactive, MEKK2wt PB1 HTS inactive, ATG4B inhibitor inactive and MEKK3 PB1 HTS inactive.
Screening NNc1ccc(Cl)c(C(=O)O)c1 returned MEKK2 mut-MEK5 inactive, UBC13 polyUb inactive, PREPL inhibitor inactive, MEKK2wt PB1 HTS inactive, ATG4B inhibitor inactive and MEKK3 PB1 HTS inactive.
O=C(COc1ccccc1)Nc1cc(NC(=O)COc2ccccc2)cc(C(=O)O)c1 was read as MEKK2 mut-MEK5 inactive, UBC13 polyUb inactive, PREPL inhibitor inactive, MEKK2wt PB1 HTS inactive, ATG4B inhibitor inactive and MEKK3 PB1 HTS inactive.
Screening Cc1cccc(CSCCNC(=S)Nc2ccccc2)c1 returned MEKK2 mut-MEK5 inactive, UBC13 polyUb 48, PREPL inhibitor inactive, MEKK2wt PB1 HTS inactive, ATG4B inhibitor inactive, MEKK3 PB1 HTS inactive, Casp3 UBC13 ctr inactive and UBC13 conf inactive.
Screening COC(=O)c1[nH]c2cccc(OC)c2c1NC(=O)CN1CCN(c2cccc(OC)c2)C(C)C1 (stereo not given) returned MEKK2 mut-MEK5 inactive, UBC13 polyUb inactive, PREPL inhibitor inactive, MEKK2wt PB1 HTS inactive, ATG4B inhibitor inactive and MEKK3 PB1 HTS inactive.
For CCOC(=O)c1cc(-c2ccc(Cl)cc2)nc2c1c(C)nn2CCC#N the results were MEKK2 mut-MEK5 inactive, UBC13 polyUb inconclusive, PREPL inhibitor inactive, MEKK2wt PB1 HTS inactive, ATG4B inhibitor inactive and MEKK3 PB1 HTS inactive.
Cc1ccc(CNC(=O)CSc2nc3ccsc3c(=O)n2Cc2ccc(C(=O)O)cc2)cc1 was read as MEKK2 mut-MEK5 inactive, UBC13 polyUb 56, PREPL inhibitor inactive, MEKK2wt PB1 HTS inactive, ATG4B inhibitor inactive, MEKK3 PB1 HTS inactive, Casp3 UBC13 ctr inactive and UBC13 conf 64.
CCOC(=O)c1cc(-c2ccc(OC)cc2F)nc2c1c(C)nn2CCC#N was read as MEKK2 mut-MEK5 inactive, UBC13 polyUb 49, PREPL inhibitor inactive, MEKK2wt PB1 HTS inactive, ATG4B inhibitor inactive, MEKK3 PB1 HTS inactive, Casp3 UBC13 ctr inactive and UBC13 conf inactive.
c1ccc(Nc2nnc(-c3cccc4ccccc34)o2)cc1 was read as MEKK2 mut-MEK5 inactive, UBC13 polyUb inactive, PREPL inhibitor inactive, MEKK2wt PB1 HTS inactive, ATG4B inhibitor inactive and MEKK3 PB1 HTS inactive.
S=c1nc[nH]c2c1[nH]c1ccccc12 was read as MEKK2 mut-MEK5 inactive, UBC13 polyUb 82, PREPL inhibitor inactive, MEKK2wt PB1 HTS inactive, ATG4B inhibitor inactive, MEKK3 PB1 HTS inactive, Casp3 UBC13 ctr inactive and UBC13 conf 103.
`NC(=S)Nc1nc2ccccc2[nH]c1=O` gave UBC13 polyUb 60, PREPL inhibitor inactive, Casp3 UBC13 ctr inactive and UBC13 conf 64.
Screening NC(=O)CCCn1c(C(=O)c2cc(Cl)c(N)c(Cl)c2)c2ccc(C(F)(F)F)cc2[n+]1[O-] returned UBC13 polyUb 97, PREPL inhibitor inactive, ATG4B inhibitor inactive, Casp3 UBC13 ctr inactive and UBC13 conf 93.
For CCC(=O)c1ccc(OCC(=O)OCC(=O)N2CCCc3ccccc32)cc1 the results were UBC13 polyUb inactive, PREPL inhibitor inactive and ATG4B inhibitor inactive.
`CCOC(=O)C1CCN(S(=O)(=O)c2ccc3c(c2)CC(C)N3C(=O)C2CC2)CC1` (stereo not given) gave MEKK2 mut-MEK5 inactive, UBC13 polyUb inactive, PREPL inhibitor inactive, MEKK2wt PB1 HTS inactive, ATG4B inhibitor inactive and MEKK3 PB1 HTS inactive.
`O=C(CSCc1ccc([N+](=O)[O-])cc1)N/N=C/c1cccnc1` gave MEKK2 mut-MEK5 inactive, UBC13 polyUb 86, PREPL inhibitor inactive, MEKK2wt PB1 HTS inactive, ATG4B inhibitor inactive, MEKK3 PB1 HTS inactive, Casp3 UBC13 ctr inactive and UBC13 conf 96.
